TDP-43 yeast inh: TDP-43 toxicity inhibition in yeast. TDP-43 expressing yeast growth rescue, BacTiter-Glo, 24 h. Potency, µM (highest dose often 46.1 µM), without a hit: top-dose growth rescue (activation), most hits filed as activators. actives 1.8% (n = 410,000); also: % of control where 0% means no effect; nearly all actives have a fitted effect of over 50% in size
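Yeast cells expressing TDP-43 under galactose induction are exposed to compounds for 24 hr at 30 deg C. BacTiter-Glo luminescence measures growth, so protective compounds score as activators.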
FUS yeast rescue: rescues growth of FUS-expressing yeast; S. cerevisiae FUS-expressing, growth rescue, OD600, 24 h; Potency, µM (titrated, usually from 76.6 µM), most hits filed as activators; actives 0.24% (n = 390,000); AID 1347120;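 also: plate controls were DMSO vehicle for no effect and reference control for full effect; nearly all actives have a fitted effect of over 55% in size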
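Compound concentration series was pinned onto galactose-induced FUS-expressing yeast seeded at OD 0.005. Plates sat 24hr at 30C; absorbance at 600 nm gave growth. DMSO served as background control.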
Mm-Cpn inhibitor: M. maripaludis TRiC chaperonin inhibition; purified Mm-Cpn ATPase, ADP Transcreener TR-FRET; Potency, µM (series often up to 76.9 µM), inactives show at the top dose activity, negative = inhibition, most hits filed as inhibitors; actives 0.031% (n = 330,000); AID 504842; also: % is scaled to controls: 0 for no effect and ±100 for the full control effect; nearly all actives have a fitted effect of over 80% in size
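ATP (10 uM final) was added to archaeal chaperonin (25 nM final) after 10 min exposure to test compound at 37°C; after 30 min further incubation, ADP was detected by competitive TR-FRET.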
Abeta rescue: restores growth of yeast expressing A-beta42 peptide. yeast expressing A-beta42, growth rescue, OD600, 48 h; response scale: 0% DMSO, 100% iron-clioquinol control. Potency, µM (top dose mostly 46.1 µM), usual class: activators. actives 0.063% (n = 410,000); also: nearly all actives have a fitted effect of over 55% in size
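Yeast A-beta toxicity model in growth medium with pinned compounds, 48 h at 30 C; growth read as absorbance at 600 nm. Normalized to FeCl3/clioquinol equimolar mix (positive) and DMSO (negative).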
ClpP mod: qHTS Assay for Activators of ClpP. ATP-dependent Clp protease proteolytic subunit (Bacillus subtilis (strain 168)), P80244. purified B. subtilis ClpP, FRET peptide cleavage, 20 min. Potency, µM (series often up to 57.5 µM), inactives show top-dose activity change, negative = active. actives 1.9% (n = 340,000). AID 651965, 2013; active = well fitted falling curve with a large enough effect; inconclusive = small, poorly fitted or top-dose-only effect; inactive = no such curve, though single readings can be large or run the other way; also: the source files actives as falling curves though it sought activators and does not explain the sign; nearly all actives have a fitted effect of over 65% in size
Target sequence (P80244 whole entry, looked up): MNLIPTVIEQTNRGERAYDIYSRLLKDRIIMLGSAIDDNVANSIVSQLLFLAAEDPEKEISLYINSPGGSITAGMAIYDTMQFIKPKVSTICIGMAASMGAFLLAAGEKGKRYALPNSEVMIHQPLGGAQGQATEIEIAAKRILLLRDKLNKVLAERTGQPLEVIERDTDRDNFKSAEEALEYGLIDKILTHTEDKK
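Buffer: 100 mM Tris/HCl pH8, 100 mM KCl, 0.05% low protease BSA, 2.5% glycerol, 0.01% Tween-20. ClpP 10 microg/mL final; 20 min RT; delta FRET normalized to ADEP and DMSO controls.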
aSyn rescue: rescues yeast growth from alpha-synuclein toxicity | actives 0.14% (n = 370,000) | Yeast expressing alpha-synuclein, growth rescue, BacTiter-Glo, 24 h | Potency, µM (top dose mostly 46.1 µM), without a hit: at the top dose growth rescue (activation), usual class: activators; also: % of control where 0% means no effect; nearly all actives have a fitted effect of over 65% in size
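Screening used galactose-induced yeast with toxic alpha-synuclein levels, exposed to compound for 24 hr at 30 deg C. Cell growth, read with BacTiter-Glo luminescence, gave the measured signal.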
* hit, by the source's call; i = inactive; ? = inconclusive; . = no result shown; [ ] = dose if it differs, or a comment. The list is not random: actives were taken first. Their share in the collection is about 3.6%. Unless noted, calls follow the shape of the dose curve; as a rule, active = well fitted curve in the direction sought with a large enough effect; inconclusive = small, poorly fitted or top-dose-only effect, or another doubt; inactive = no such curve, though single readings can be large; an effect the other way counts as inactive or inconclusive. Potency is read from the fitted curve at half-maximal effect.

SMILES	TDP-43 yeast inh	FUS yeast rescue	Mm-Cpn inhibitor	Abeta rescue	ClpP mod	aSyn rescue
O=C(NCc1cccs1)O[C@H]1CC[C@@]23CCCN2C(=O)CCC[C@H]3C1	.	i	.	.	.	.
COC(=O)c1cccc(CN2C(=O)SC(Nc3ccc(Br)cc3)C2=O)c1 (stereo not given)	16µM*	?	.	i	-2%	.
O=c1cc(CN2CCOCC2)c2cc(Cl)c(O)cc2o1	10%	i	-4%	i	4%	0%
COC(CNC(=O)c1cnn2c(C)c(Cc3ccccc3)c(C)nc12)OC	3%	i	4%	i	-2%	-7%
CCCCNC(=O)CCCCCn1c(=O)[nH]c2cc(OC)c(OC)cc2c1=O	14%	i	1%	i	28µM*	-4%
CC(=O)NC(c1cccc(F)c1)c1nc(-c2cccc(C(C)C)c2)cs1 (stereo not given)	25µM*	?	.	i	-1%	?
COCCNC(=O)CSc1nc(-c2ccccc2C)nc2c1c(=O)n(C)c(=O)n2C	24%[9.22 µM]	i	.	i	2%	.
Cc1ccc(N2CC(c3nc(-c4ccc(Cl)cc4)no3)CC2=O)cc1F (stereo not given)	11%	i	.	i	-1%	.
O=C(Cn1c(=O)n(Cc2ccccc2)c(=O)c2oc3ccccc3c21)Nc1ccc(Cl)cc1	10%	i	.	i	-15%	.
CCn1nc(C)c(/C=N/NC(=O)c2ccoc2C)c1C	1%	i	0%	i	16µM*	-1%
O=S(=O)(Nc1ccc2ccccc2c1)c1ccccc1	?	.	1%	i	14µM*	3%
CCOC(=O)CSc1nc2cc(OC)c(OC)cc2cc1C#N	.	.	.	.	32µM*	0%
COc1ccc(C2=CC(=O)OC3(CCCC3)O2)cc1	16µM*	i	7%	i	-19%	0%
O=C(Cn1cc(C(=O)C2CC2)c2ccccc21)Nc1ccc(Br)cc1	-2%	i	.	i	0%	.
N/C(=N\OC(=O)c1ccc(F)cc1)c1cccc([N+](=O)[O-])c1	13µM*	i	1%	i	2%	-8%
O=C(/C=C/c1ccc2c(c1)OCO2)N1CCOCC1	-23%	i	-1%	i	?	-1%
Cc1cc(N2CCOCC2)n2ncc(-c3ccc(Cl)cc3)c2n1	18%	i	0%	i	.	-1%
CCOC(=O)c1cc2c(=O)n3ccccc3nc2n(CCCOC)c1=NC(=O)c1c(-c2c(F)cccc2Cl)noc1C	23%	i	.	i	4%	.
COc1ccc(-n2nc([N+](=O)[O-])c(=NCCC3=CCCCC3)n2O)cc1	20µM*	i	-1%	i	-1%	9%
COc1ccc(C(=O)O/N=C(\N)c2ccccc2)cc1	?	i	1%	i	.	-69%
CCCCCCCCN1C(=O)[C@H](CC(=O)N2CCOCC2)C[C@@]2(C(=O)OC)CC(C)(C)CC=C12	?	13µM*	.	i	3%	?
c1ccc(CSc2nnc(-c3ccncc3)o2)cc1	?	i	1%	i	-10%	0%
Cc1ccc(NC(=O)N2CCN(c3cc(-c4noc(C)n4)ccc3C)CC2)c(F)c1	28%	i	.	i	0%	1%
CCOC(=O)[C@]12CCCC=C1N(CCC1=CCCCC1)C(=O)[C@H](CC(=O)NCCC(C)C)C2	25µM*	i	.	i	3%	-18%
Cc1ccc(NC(=O)O/N=C/c2ccc(F)cc2)cc1	6%	i	1%	i	-3%	-19%
COc1ccc2oc(C(=O)OC(C)C(=O)Nc3ccc(N4CCOCC4)cc3)c(C)c2c1 (stereo not given)	17%	i	1%	i	-18%	3%[1.84 µM]
O=C(Nc1ccon1)c1cc2c(s1)CCCC2	-4%	i	-1%	i	-3%	-7%
Cc1ccc2cccc(NC(=O)c3ccc(-c4cccc(Cl)c4)o3)c2n1	20%	i	.	i	-3%	.
Cc1cccc(N2CCN(C(=O)c3cccc(N4CCCC4=O)c3)CC2)c1C	13µM*	i	-3%	i	-1%	5%
COc1ccc(-c2noc(CC(=O)Nc3cc(OC)ccc3OC)n2)cc1	3%	i	.	i	-21%	.
